According to the supplement of paper PMC3334620:
Whole data set: some 33,000 sequences, median “E-score (-0.5 to 0.5)” near -0.041, cut for the highest 2% near 0.37. The entries come from a sample that favours the highest values as a whole.

Target: T1, Ecm22 (UniProt Q05958)
T1 sequence: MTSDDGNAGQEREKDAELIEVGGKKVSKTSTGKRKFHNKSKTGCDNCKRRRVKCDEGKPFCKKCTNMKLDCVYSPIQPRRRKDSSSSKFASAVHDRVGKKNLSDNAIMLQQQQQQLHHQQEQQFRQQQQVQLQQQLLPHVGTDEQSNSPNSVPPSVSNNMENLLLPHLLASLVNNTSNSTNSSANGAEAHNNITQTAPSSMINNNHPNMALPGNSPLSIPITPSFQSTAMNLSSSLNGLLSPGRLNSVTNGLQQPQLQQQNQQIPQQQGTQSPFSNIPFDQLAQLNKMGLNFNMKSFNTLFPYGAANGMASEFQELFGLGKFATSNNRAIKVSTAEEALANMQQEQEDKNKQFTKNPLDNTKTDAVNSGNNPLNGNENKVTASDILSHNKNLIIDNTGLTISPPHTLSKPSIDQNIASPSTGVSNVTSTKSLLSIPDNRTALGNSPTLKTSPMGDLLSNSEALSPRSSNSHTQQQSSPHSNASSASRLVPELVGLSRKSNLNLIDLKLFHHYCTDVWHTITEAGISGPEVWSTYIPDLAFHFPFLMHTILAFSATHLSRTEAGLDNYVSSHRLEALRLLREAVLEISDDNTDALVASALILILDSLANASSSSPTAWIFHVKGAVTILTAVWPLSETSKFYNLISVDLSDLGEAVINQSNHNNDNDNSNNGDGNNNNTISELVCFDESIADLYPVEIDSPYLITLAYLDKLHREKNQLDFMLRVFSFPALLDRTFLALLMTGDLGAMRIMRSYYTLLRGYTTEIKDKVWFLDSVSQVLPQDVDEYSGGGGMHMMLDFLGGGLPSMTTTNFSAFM
Experiment: PBM E-score (8-mer binding enrichment) (E-score (-0.5 to 0.5)); higher = stronger / more preferred TF binding
Conditions: protein concentration: 200 nM; construct: GST-full length
Outline: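 Yeast transcription factors, full-length or as DNA-binding domains, were expressed with a GST tag using PURExpress in vitro transcription/translation. At about 100-200 nM they were applied to universal all-10-mer Agilent arrays, double-stranded by primer extension on fresh or once-stripped slides. Fluorescent anti-GST detected bound protein, and masliner normalised the scans. E-scores for ungapped eight-base words, pooled with reverse complements, came from the Universal PBM Analysis Suite.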

| Sequence | PBM E-score |
| --- | --- |
| ACGAGGAC | 0.42 |
| ACTCGGAT | 0.318 |
| ACGTACCA | 0.306 |
| GGTTTAGA | -0.179 |
| AAGTATCA | -0.115 |
| AGCAATTA | -0.107 |
| CGTACTAC | 0.382 |
| AGCAACGC | 0.0942 |
| CACGTTTA | 0.256 |
| AGGCTGGG | -0.263 |
| GGCATGAC | -0.121 |
| AGACGACC | 0.0158 |
| AGATACTG | -0.0213 |
| CCGTATCG | 0.291 |
| TCCGACCA | 0.16 |
| CCGAGTTA | 0.0641 |
| AACCAATT | -0.233 |
| CCACGAAA | -0.0672 |
| GAACGAGC | 0.483 |
| ACGAACCA | 0.391 |
| ATACAGAG | -0.0254 |
| GCCCGTGA | -0.115 |
| ACCGTATG | 0.325 |
| CAACAACG | 0.209 |
| GCAGCGCA | -0.0703 |

| Sequence | PBM E-score |
| --- | --- |
| AAACGGTG | 0.376 |
| ACGCATAA | 0.0983 |
| CCGGTACG | 0.448 |
| CCACGATA | 0.0166 |
| ACACCGTA | 0.313 |
| TAGTCCAA | -0.157 |
| GCGTACCA | 0.273 |
| CAGTTCCG | 0.14 |
| ATGGTACC | -0.225 |
| CTCTCGTA | 0.457 |
| CCTGTGTA | 0.00294 |
| CGTCGTGC | 0.177 |
| CCGAGCTA | 0.101 |
| ATTAAACA | -0.163 |
| AGGATGAG | -0.0765 |
| CTACTCTA | -0.204 |
| CCCGTACG | 0.402 |
| AGATGAAG | -0.13 |
| GATACAAA | 0.163 |
| TAGGACGA | -0.216 |
| CGGTACCA | -0.0083 |
| AGAGGCTA | -0.209 |
| CATCGTCA | -0.0402 |
| ACGAGTAG | 0.38 |
| CCACTGCC | -0.0201 |

| Sequence | PBM E-score |
| --- | --- |
| GGCTGAAC | -0.0835 |
| CGCGGCAC | 0.0802 |
| CACTCGTC | 0.0448 |
| ACAGTTCC | -0.0566 |
| CGTCGTCC | -0.054 |
| AGCGTTCC | 0.2 |
| AGCGTACC | 0.251 |
| TCTGCTCA | -0.168 |
| ATGTCGTC | 0.0394 |
| ATAACGAC | 0.203 |
| AGTACAGC | -0.113 |
| AGTACCAC | 0.0416 |
| CCAAGCCC | -0.117 |
| AGCCCTGG | -0.233 |
| AAAACGAG | 0.362 |
| CCTAGCCC | -0.222 |
| AACGAGTA | 0.433 |
| AAATCTCT | -0.0179 |
| CAACGAGA | 0.378 |
| CGTAAAGC | 0.348 |
| AACTGCAG | -0.0539 |
| TCTCGTAA | 0.438 |
| ACAGATCT | -0.159 |
| AGTTTAGA | -0.186 |
| AACGCCGC | -0.00584 |

| Sequence | PBM E-score |
| --- | --- |
| AATGGAAA | -0.198 |
| ACGAAGCG | 0.317 |
| ACGTTCGC | 0.157 |
| TACGAATA | 0.43 |
| AGTACCCA | -0.208 |
| GTAGCAGA | 0.0392 |
| AGGCTTGC | -0.219 |
| GGCTCGTA | 0.479 |
| ATACGGTG | 0.388 |
| AGCGAGCG | 0.345 |
| CCGGTGGC | -0.135 |
| AACGAATT | 0.36 |
| ACCCTCGT | 0.449 |
| ACACGGGA | 0.0892 |
| CAGGGTGA | -0.192 |
| AGCGACAT | 0.214 |
| CCCCGAAC | -0.0375 |
| AGTAAACG | 0.427 |
| CCTTACTA | 0.0754 |
| AGAGGCGA | -0.00468 |
| AAATCTGA | -0.168 |
| TCGCACCA | 0.324 |
| GCGTATTA | 0.031 |
| ACGAGACT | 0.348 |
| CGTACACA | 0.402 |

| Sequence | PBM E-score |
| --- | --- |
| GATTTCCA | -0.146 |
| GACCTACA | -0.18 |
| CGTCGTAC | 0.486 |
| GGTACTGA | -0.0769 |
| GCCGTAGA | 0.213 |
| CTCGTTCA | 0.47 |
| CGTACCGC | 0.47 |
| AACGGCGA | 0.381 |
| AACAACTT | -0.092 |
| CCTATACC | -0.0658 |
| GGTTCGAA | 0.182 |
| ATCGGTCG | 0.211 |
| TGGCGTAA | 0.0429 |
| CAACGAAA | 0.278 |
| ATGTACGC | 0.112 |
| AGGTGAAC | 0.0634 |
| ATTTGAAC | 0.0528 |
| AACGATAA | 0.382 |
| CACACATC | -0.226 |
| AACCAAAG | -0.0743 |
| AGTACGCC | -0.0213 |
| CCGCAATA | 0.0155 |
| GCGGGGAC | -0.152 |
| CGTACAAC | 0.434 |
| CCCTTCCC | -0.234 |

| Sequence | PBM E-score |
| --- | --- |
| GAAGTATC | 0.0371 |
| CAATACGC | -0.0345 |
| GACGTATA | 0.365 |
| ACCGACCG | 0.278 |
| CCTTTCAA | -0.203 |
| GAGTCGCA | 0.133 |
| ACGAAACA | 0.335 |
| ACGGGAGC | 0.225 |
| ACATTCGT | 0.37 |
| GGTTACTA | -0.123 |
| AGCGATTC | 0.12 |
| AATACGAT | 0.384 |
| GTCGTTTA | 0.491 |
| CTACGGAG | -0.0418 |
| AGAAACGA | 0.424 |
| TGGACCCA | -0.131 |
| CAGCTGCA | -0.385 |
| GGCACAAC | -0.169 |
| GAACGATC | 0.432 |
| AGGAAACG | 0.281 |
| TAACCGTA | 0.375 |
| ATCGTAAC | 0.368 |
| ACCGATAT | 0.138 |
| ACGAGAAG | 0.313 |
| ATTACTTC | -0.0783 |

| Sequence | PBM E-score |
| --- | --- |
| AACGACGT | 0.435 |
| AAGAGCGT | 0.0857 |
| CAGCTAGA | -0.0476 |
| ACTGTACG | 0.42 |
| CCGTATAC | 0.456 |
| CCGAGCTC | 0.219 |
| AGCAAGTG | -0.181 |
| TAAACAAA | 0.114 |
| ACGGGGAC | 0.0581 |
| CAGAACGA | 0.379 |
| GCGCTTAA | 0.0179 |
| TAATACGA | 0.437 |
| TAAACGGA | 0.433 |
| AAGGTACT | 0.0334 |
| CTTTTTCC | -0.068 |
| ATAGTATA | 0.211 |
| AAGAGGGC | -0.297 |
| AGACATTG | -0.268 |
| ACCACCAT | -0.103 |
| ACGAGTTC | 0.319 |
| CCTAGGAG | -0.239 |
| CTGCGTTC | 0.213 |
| CCCCTCGG | 0.266 |
| CGTATAGC | 0.477 |
| CCCATTAG | -0.248 |

| Sequence | PBM E-score |
| --- | --- |
| GAGGCTCA | -0.237 |
| CGAACGCA | 0.242 |
| CCTTCGTA | 0.453 |
| CGTAAACC | 0.366 |
| AACGAAAC | 0.389 |
| ATCGACAG | 0.00794 |
| CGAACGTA | 0.214 |
| TGGACCAA | -0.206 |
| GTGACAGA | -0.0918 |
| CCGTACAA | 0.4 |
| AAGACCTC | -0.2 |
| AAACGTGG | 0.133 |
| ACCCCAGT | -0.0793 |
| CTGCAGGA | -0.245 |
| CTTAACGC | -0.0209 |
| GGGGCTAC | -0.0133 |
| ATGCACCG | -0.0745 |
| AGGAGTAT | -0.109 |
| ATCGTAGG | 0.144 |
| ATAGTACC | 0.00552 |
| AAATCGTG | 0.0433 |
| AACGACCT | 0.385 |
| CCGCTATC | 0.0478 |
| AAATACGT | 0.0932 |
| GACGACCA | 0.097 |

| Sequence | PBM E-score |
| --- | --- |
| TCGTAACA | 0.425 |
| ATCGCTTA | 0.327 |
| CTACTGCA | -0.158 |
| GCCCCCCA | -0.365 |
| ATATCGTG | 0.147 |
| CTCCCGTC | 0.121 |
| GCAAACAA | 0.0626 |
| ATAAGGAG | -0.0163 |
| AGTTTAAC | 0.09 |
| CACAGTTC | -0.0557 |
| CTACGAGA | 0.385 |
| AGTGTACC | -0.059 |
| ACCGTAGG | -0.172 |
| GTTCGTTA | 0.356 |
| CGAAAATC | 0.162 |
| CTCGTGGA | -0.0176 |
| CAGTCGTA | 0.418 |
| CGCCCAGA | -0.104 |
| AGTTCGTA | 0.449 |
| AAGAACCC | -0.0304 |
